The record followed here is ChEMBL document CHEMBL4513216, “Probing the Open Global Health Chemical Diversity Library for Multistage-Active Starting Points for Next-Generation Antimalarials” (ACS Infect Dis, 2020).

Hit rate of the full screen: of about 69,000 compounds, about 8,600 (12%) showed an effect of 50% or more. The sample as a whole holds a higher share of strong results than the screen did.

In the experiment the test system is Plasmodium berghei. The experiment can be described thus: Screen against P. berghei liver stage (PbLuc), transformed with Luciferase, at 10uM. It is filed as functional, HepG2. The settings on record: tested at 10 uM.
`O=C(Cn1ncc(N2CCCC2)cc1=O)Nc1ccc2nccnc2c1`: the INHIBITION worked out at 6.69%.
The same measure for `NCCC(Cc1ccccc1)c1ccco1` (stereo not given): 36.1%.
Turning to `Cc1ccc2c(c1)CN(C(=O)c1cccnc1)C(CN(C)C)CO2` (stereo not given), the INHIBITION turned out to be 46%.
Consider `CC(=O)N(C)c1nc(CN2CCN(c3nccs3)CC2)cs1`, for which the INHIBITION is recorded as 38.3%.
The same measure for `CN1CCCCC12Cc1ccccc1CN(C(=O)C1CCCC1)C2` (stereo not given): 8.49%; for `O=C(CCCNC(=O)NCC1CCCO1)Nc1ccc(Cl)cc1` (stereo not given): 25.8%; for `COc1ccc(CC(=O)NCC(O)c2sccc2C)cc1OC` (stereo not given): 53.8%.
The same measure for `O=C(Cn1ccc2ccccc21)NCc1ccc(C(=O)O)cc1`: 15.8%.
As for `CSC(C)(C)CNC(=O)NC1CCC1`, the INHIBITION is given as 34.6%.
Regarding `CCOCC1CC2(CCN(C(=O)c3cscn3)CC2)CO1` (stereo not given), the INHIBITION is recorded as 9.63%.
`CN(CCCc1n[nH]c(N)c1C#N)C(=O)Nc1cc(Cl)cc(Cl)c1`: the INHIBITION amounted to 63.7%.
For the compound `Cc1c(C(C)NC(=O)N2CCN(C3CCCC3)CC2)cnn1C` (stereo not given), the INHIBITION turned out to be 70.9%.
The same measure for `N#CC1(C(=O)N2CCN(Cc3cscn3)CC2)CCCCC1`: 25.6%.
The result for `CCn1ccnc1CN1CCN(c2ncnc3ccsc23)CC1` reads -50.7%; that for `O=C(Nc1cc(C(F)(F)F)c[nH]c1=O)N1CCOCC1`, -31.8%.
The result for `COCCN1CCCC(c2ncc(C(=O)N(C)C)c(C)n2)C1` (stereo not given) reads 9.98%.
As to `Cc1ccc(CNCc2nnc3n2CC(C(F)(F)F)CC3)o1` (stereo not given), the INHIBITION is 65.9%.
The same measure for `COc1ccc(CN2CCC3(CC2)C(C(=O)O)CC(=O)N3C)cc1Cl` (stereo not given): 39.9%.
The same measure for `Cc1cccc(CN2C[C@H]3CC[C@@H](C2)N(Cc2c(C)noc2C)C3=O)n1`: -84%; for `Cc1ncsc1C(=O)OCCN1CCCCCC1=O`: -60.9%.
The result for `CC(=O)c1ccc(NC(=O)C(C)Cn2cc(Br)cn2)cc1` (stereo not given) reads -37.6%.
On to `COCCSCC(=O)NCc1ccnc(N(C)C)c1`, for which the INHIBITION worked out at 46.4%.
The result for `Cc1nnc(N2C[C@H](OCC3CCCC3)[C@H]3OCCC[C@H]32)s1` reads -34.7%; that for `CCN1CCN(c2ccc(C(=O)NCCOC)cc2F)CC1`, 76.7%; that for `NC(=O)Cc1csc(NC(=O)C2CSCCC(=O)N2)n1` (stereo not given), 32.1%.
The result for `CN1C(=O)C2(CCN(CC3CC3)CC2)c2ccccc21` reads 30.7%.
With `O=C(CCc1cccs1)N1CCC(N2CCNC2=O)CC1`, the INHIBITION came out at 27.8%.
In the case of `COc1ccc(-c2cc3nc([C@H](C)NC(=O)C4CC4)nn3cn2)cc1`, the INHIBITION is given as -5.71%.
Turning to `Cc1cc(C(F)(F)F)nc(CNc2nc(C)nc3c2cnn3C)n1`, the INHIBITION is 19.4%.
The result for `CC[C@@H]1N(Cc2ccncc2)CCC[C@]12CCC(=O)N2C` reads 18.6%; that for `COc1ccc(CC(=O)NC2CCc3nc(C)cn3C2)cc1` (stereo not given), 46.6%.
`O=C(NCc1cccnc1)NC1CCC2(CCC(=O)N2CC2CC2)CC1` (stereo not given): the INHIBITION is given as 40.3%.
Regarding `CC(=O)c1cccc(CN2CCCC23CCN(c2ccccn2)CC3)c1`, the INHIBITION is listed as 19.8%.
Take `CCN(CC)c1nc2ccsc2c(=O)n1CCC(=O)NC1CCCC1`: the INHIBITION is recorded as 58.4%.
The result for `COc1cccc(-c2ccc3nc(C4CCN(C(C)=O)CC4)nn3c2)c1` reads 56.4%.
The result for `Cc1ccccc1CN(CCN(C)C)Cc1ccccc1C(=O)O` reads 2.18%.
With `Cc1ccc(CC(=O)N2CCCC(c3ccn[nH]3)C2)cn1` (stereo not given), the INHIBITION amounted to 22.965%.
Consider `COC(=O)[C@H](CC(C)C)NC(=O)c1snnc1-c1ccc(OC)cc1`, for which the INHIBITION was 24.1%.
Consider `CCOc1ccc2[nH]c(=O)c(CN3CCN(S(N)(=O)=O)CC3)cc2c1`, for which the INHIBITION came out at 94.3%.
The result for `CCOC(=O)CCNC(=O)c1nc(OCC)ccc1Cl` reads 6.285%; that for `Cn1cc(CN2CCCN(C(=O)c3cn4ccccc4n3)CC2)cn1`, 56.6%; that for `CCCN1CCCC(O)(c2nc(C)c(COc3ccccc3)s2)CC1` (stereo not given), 27.6%.
The result for `CN(C)C(=O)CN1CCc2ncnc(C3CC3)c2CC1` reads 48.4%; that for `CCN1CCC2(CCN(Cc3ccc(OC)cc3)CC2)C1=O`, 38.3%; that for `CC(=O)Nc1nc(C(=O)N2CCCCC2Cn2cccn2)cs1` (stereo not given), -27.8%.
Regarding `COc1cccc(CC(=O)N2CCc3ncnc(C)c3CC2)c1`, the INHIBITION is given as 61.5%.
The same measure for `COc1cccc(CNc2c(C)nn(C(C)C)c2C)c1`: 31.3%.
Take `COc1ccccc1COCC(O)CN(C)Cc1cccc(Cl)c1` (stereo not given): the INHIBITION worked out at 24.6%.
Consider `Cc1nc(C2(O)CCCNCC2)sc1CCOc1ccc(F)c(F)c1` (stereo not given), for which the INHIBITION is reported as 46%.
The same measure for `CCN(C)c1ncnc2c1CCN(c1ccc(C)nn1)CC2`: 39.4%; for `Cc1nc(C(=O)N(CC2CCCO2)c2ccncc2)cs1` (stereo not given): 45.5%.
The result for `CCS(=O)(=O)N1CCC2(CC(=O)N(c3cnn(C)c3)C2)C1` (stereo not given) reads -13.7%; that for `COCc1nc(CN2CCN(c3ccc(OC)cc3)C(=O)C2C)no1` (stereo not given), 11%; that for `CCc1cc(N2CCN3CCCCC3C2)n2nccc2n1` (stereo not given), 30.9%.
`Cc1cc(C)nc(N2CCN(Cc3nccn3C)CC2)n1`: the INHIBITION came to 7.52%.
